Test results as given in PubChem BioAssay (Tox21).
Where “and” joins values, the source holds several entries; their conditions need not be identical. Equal values may be shown once. Inconclusive results are not listed. More than one record can exist for a structure, and the calls need not agree. Calls of active or inactive are those of the source. Unless noted, calls come from the whole dose curve; as a rule, active = well fitted curve in the direction sought with a large enough effect in the repeat runs; inconclusive = weak or mixed curves; inactive = no such curve, though single readings can be large; an effect the other way counts as inactive or inconclusive.

Assays:
[1] = qHTS assay to identify small molecule antagonists of the sonic hedgehog signaling (Shh) pathway (AID 1259369; calls by dose curve; note: nearly all actives have a fitted effect of over 45% in size; note: potency is the fitted concentration of half-maximal effect)
Procedure, shortened: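 Luminescence readout: firefly Luc under Gli1 response element in 3T3Gli1-Luc cells (NIH/3T3 clone). Antagonist mode, stimulation by conditioned medium; compound exposure 24hr at 37 C, 5% CO2.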

[2] = molecular target: Estrogen receptor beta (Homo sapiens) (UniProt Q92731); assay: qHTS assay to identify small molecule agonists of the estrogen receptor beta (ER-beta) signaling pathway (AID 1259377; active = well fitted activation curve with a large enough effect in the signal ratio in the repeat runs, not every such curve was filed as active; the % refers to the signal ratio; note: potency is the fitted concentration of half-maximal effect)
Estrogen receptor beta (Homo sapiens), sequence (Q92731 whole entry, looked up): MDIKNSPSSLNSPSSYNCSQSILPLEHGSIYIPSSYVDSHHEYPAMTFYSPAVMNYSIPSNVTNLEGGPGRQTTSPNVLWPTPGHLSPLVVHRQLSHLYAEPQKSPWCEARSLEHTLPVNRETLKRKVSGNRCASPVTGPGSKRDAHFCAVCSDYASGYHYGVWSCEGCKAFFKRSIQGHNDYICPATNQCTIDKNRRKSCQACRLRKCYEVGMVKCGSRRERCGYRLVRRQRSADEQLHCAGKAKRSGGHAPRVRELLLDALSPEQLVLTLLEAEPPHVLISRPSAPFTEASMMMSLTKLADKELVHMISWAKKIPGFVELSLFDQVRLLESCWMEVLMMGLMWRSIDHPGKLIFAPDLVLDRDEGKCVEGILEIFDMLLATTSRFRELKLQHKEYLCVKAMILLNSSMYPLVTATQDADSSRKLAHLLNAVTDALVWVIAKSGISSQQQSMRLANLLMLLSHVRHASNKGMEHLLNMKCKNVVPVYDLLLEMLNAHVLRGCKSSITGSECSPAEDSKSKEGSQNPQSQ
Procedure, shortened: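 HEK293T ER-beta-UAS-bla; 2% charcoal-stripped FBS; cells pre-incubated 6 hr, compound 16 hr, 37C/5% CO2; LiveBLAzer B/G FRET substrate 2 h RT; fluorescence intensity read.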

[3] = molecular target: Estrogen receptor beta (Homo sapiens) (UniProt Q92731); assay: qHTS assay to identify small molecule antagonists of the estrogen receptor beta (ER-beta) signaling pathway (AID 1259378; active = well fitted inhibition curve with a large enough effect in the signal ratio in the repeat runs, not every such curve was filed as active; the % refers to the signal ratio; note: potency is the fitted concentration of half-maximal effect)
Procedure, shortened: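 Antagonist mode: compounds added to beta-lactamase reporter HEK293T ER-beta-UAS cells stimulated with E2 (1nM final), 16 hr at 37C. LiveBLAzer B/G FRET substrate, 2 hours room temperature, fluorescence read-out.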

[4] = qHTS assay to identify small molecule agonists of the androgen receptor (AR) signaling pathway in the presence of an antagonist - cell viability counter screen (AID 1259379); note: nearly all actives have a fitted effect of over 25% in size; note: potency is the fitted concentration of half-maximal effect
Procedure, shortened: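 Viability counter screen: CellTiter-Fluor fluorescence, measured in the same wells as the luciferase read-out. MDA-kb2 cells, 3,000/well, with nilutamide at 3.0uM final and compounds at 15 concentrations, 16 hr at 37C, 0% CO2.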

[5] = molecular target: Androgen receptor (Homo sapiens) (UniProt P10275); assay: qHTS assay to identify small molecule agonists of the androgen receptor (AR) signaling pathway in the presence of an antagonist (AID 1259381; calls by dose curve; note: nearly all actives have a fitted effect of over 15% in size)
Androgen receptor (Homo sapiens), sequence (P10275 whole entry, looked up): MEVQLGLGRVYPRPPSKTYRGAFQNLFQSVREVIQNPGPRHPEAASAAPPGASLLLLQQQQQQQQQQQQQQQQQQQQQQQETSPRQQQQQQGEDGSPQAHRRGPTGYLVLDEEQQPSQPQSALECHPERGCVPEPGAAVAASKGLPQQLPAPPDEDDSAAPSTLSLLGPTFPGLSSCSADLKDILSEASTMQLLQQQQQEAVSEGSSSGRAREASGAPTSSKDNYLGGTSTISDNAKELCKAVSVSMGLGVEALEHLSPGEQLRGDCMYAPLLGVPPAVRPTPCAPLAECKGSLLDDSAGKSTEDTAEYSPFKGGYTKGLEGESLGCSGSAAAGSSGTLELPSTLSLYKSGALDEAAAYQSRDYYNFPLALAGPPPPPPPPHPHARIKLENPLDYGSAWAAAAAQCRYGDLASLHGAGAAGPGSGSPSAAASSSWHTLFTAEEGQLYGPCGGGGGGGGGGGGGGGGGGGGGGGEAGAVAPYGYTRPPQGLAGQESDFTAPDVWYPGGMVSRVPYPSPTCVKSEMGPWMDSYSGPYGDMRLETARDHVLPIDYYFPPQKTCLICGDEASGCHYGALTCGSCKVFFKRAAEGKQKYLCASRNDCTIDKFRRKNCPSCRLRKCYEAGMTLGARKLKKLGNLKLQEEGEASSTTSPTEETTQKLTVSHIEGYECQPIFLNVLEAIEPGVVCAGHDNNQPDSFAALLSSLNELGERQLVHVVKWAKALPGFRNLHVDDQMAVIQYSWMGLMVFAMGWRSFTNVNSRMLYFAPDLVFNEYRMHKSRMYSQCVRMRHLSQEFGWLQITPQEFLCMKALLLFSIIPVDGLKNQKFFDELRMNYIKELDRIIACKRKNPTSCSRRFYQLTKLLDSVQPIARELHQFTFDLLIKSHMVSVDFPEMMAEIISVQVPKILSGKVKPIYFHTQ
Procedure, shortened: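 Luciferase read-out (ONE-Glo, 30min room temperature) in MDA-kb2 MMTV-reporter cells; agonist mode run in presence of AR antagonist nilutamide, 3.0uM final. Compounds tested as 15-point series, 16hr exposure at 37C, 0% CO2.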

[6] = qHTS assay to identify small molecule antagonists of the estrogen receptor beta (ER-beta) signaling pathway - cell viability counter screen (AID 1259382); note: nearly all actives have a fitted effect of over 55% in size; note: potency is the fitted concentration of half-maximal effect
Procedure, shortened: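 Luminescent ATP read-out (CellTiter-Glo, 30 min, RT) taken in the same wells as the bla reporter assay. HEK293T ER-beta-UAS-bla cells in 2% charcoal-stripped FBS were exposed to compounds with 1nM E2 for 16 hr at 37C.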

[7] = molecular target: Thyrotropin receptor (Homo sapiens) (UniProt P16473); assay: qHTS assay to identify small molecule antagonists of the thyroid stimulating hormone receptor (TSHR) signaling pathway (AID 1259385; calls by dose curve; note: nearly all actives have a fitted effect of over 20% in size; note: potency is the fitted concentration of half-maximal effect)
Thyrotropin receptor (Homo sapiens), sequence (P16473 whole entry, looked up): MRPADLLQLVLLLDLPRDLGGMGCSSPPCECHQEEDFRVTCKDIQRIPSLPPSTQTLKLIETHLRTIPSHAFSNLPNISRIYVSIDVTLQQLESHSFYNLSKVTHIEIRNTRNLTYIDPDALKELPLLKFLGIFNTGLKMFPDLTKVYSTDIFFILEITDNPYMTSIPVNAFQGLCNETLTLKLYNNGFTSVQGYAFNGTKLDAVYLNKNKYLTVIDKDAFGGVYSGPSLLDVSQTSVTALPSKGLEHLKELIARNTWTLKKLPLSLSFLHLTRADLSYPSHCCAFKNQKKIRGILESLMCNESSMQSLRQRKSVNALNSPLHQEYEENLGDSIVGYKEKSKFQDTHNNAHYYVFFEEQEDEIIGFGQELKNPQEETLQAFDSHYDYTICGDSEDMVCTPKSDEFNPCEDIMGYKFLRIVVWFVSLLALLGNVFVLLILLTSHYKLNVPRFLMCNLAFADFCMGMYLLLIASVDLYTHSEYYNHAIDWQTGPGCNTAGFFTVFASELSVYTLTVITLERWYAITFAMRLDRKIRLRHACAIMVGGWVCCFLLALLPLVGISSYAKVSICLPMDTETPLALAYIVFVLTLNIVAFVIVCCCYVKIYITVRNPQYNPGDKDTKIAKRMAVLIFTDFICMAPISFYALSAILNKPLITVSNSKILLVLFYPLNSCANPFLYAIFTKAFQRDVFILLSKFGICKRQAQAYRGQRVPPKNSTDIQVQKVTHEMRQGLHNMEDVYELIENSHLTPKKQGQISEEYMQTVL
Procedure, shortened: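 Antagonist mode: compound-treated TSHR-expressing HEK293 cells were stimulated with 1.5 ng/mL TSH (final) in presence of Ro20-1724 for 30 min at RT. HTRF cAMP detection after 1 h; each compound tested at 15 concentrations, triplicate.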

[8] = qHTS assay to identify small molecule agonists of the estrogen receptor alpha (ER-alpha) signaling pathway in the presence of an antagonist - cell viability counter screen (AID 1259386);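 note: cells exposed to compounds for 22 h at 37 °C before the viability read; nearly all actives have a fitted effect of over 30% in size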; note: potency is the fitted concentration of half-maximal effect
Procedure, shortened: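 Read-out: CellTiter-Fluor fluorescence after 1hr reagent incubation, measured in the same wells as the luciferase readout. VM7Luc4E2 cells were exposed to 15 compound concentrations with 10.0nM ICI-182,780 for 22hr at 37C.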

[9] = molecular target: Progesterone receptor (Homo sapiens) (UniProt P06401); assay: qHTS assay to identify small molecule antagonists of the progesterone receptor (PR) signaling pathway (AID 1346795; active = well fitted inhibition curve with a large enough effect in the signal ratio in the repeat runs, not every such curve was filed as active; the % refers to the signal ratio; note: potency is the fitted concentration of half-maximal effect)
Progesterone receptor (Homo sapiens), sequence (P06401 whole entry, looked up): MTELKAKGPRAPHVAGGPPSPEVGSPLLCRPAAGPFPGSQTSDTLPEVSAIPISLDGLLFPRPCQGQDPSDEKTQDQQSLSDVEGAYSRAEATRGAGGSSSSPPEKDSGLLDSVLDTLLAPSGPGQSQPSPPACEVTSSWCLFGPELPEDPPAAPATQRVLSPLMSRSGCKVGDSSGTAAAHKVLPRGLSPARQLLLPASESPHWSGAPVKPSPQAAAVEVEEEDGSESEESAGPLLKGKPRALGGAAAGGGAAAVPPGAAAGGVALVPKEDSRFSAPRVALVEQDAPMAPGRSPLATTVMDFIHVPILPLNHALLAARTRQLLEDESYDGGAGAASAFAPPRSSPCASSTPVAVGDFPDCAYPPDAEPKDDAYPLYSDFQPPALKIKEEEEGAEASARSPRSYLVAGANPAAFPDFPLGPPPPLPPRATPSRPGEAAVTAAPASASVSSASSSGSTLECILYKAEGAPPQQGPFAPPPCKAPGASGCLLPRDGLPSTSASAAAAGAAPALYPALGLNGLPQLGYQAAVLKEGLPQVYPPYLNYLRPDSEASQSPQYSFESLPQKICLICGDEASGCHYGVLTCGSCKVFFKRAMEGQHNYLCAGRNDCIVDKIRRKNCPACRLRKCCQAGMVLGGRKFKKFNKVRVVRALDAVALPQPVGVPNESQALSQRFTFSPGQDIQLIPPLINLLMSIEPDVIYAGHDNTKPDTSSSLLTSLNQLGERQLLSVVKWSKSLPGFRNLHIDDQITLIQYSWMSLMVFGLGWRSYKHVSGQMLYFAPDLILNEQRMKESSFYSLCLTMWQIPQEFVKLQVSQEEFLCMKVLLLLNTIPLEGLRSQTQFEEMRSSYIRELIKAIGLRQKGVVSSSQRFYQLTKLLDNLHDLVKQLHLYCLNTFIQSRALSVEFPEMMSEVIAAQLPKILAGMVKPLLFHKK
Procedure, shortened: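 Read-out is fluorescence from the LiveBLAzer B/G FRET substrate, cleaved by a UAS-controlled beta-lactamase in PR-UAS-bla HEK293T cells after 16 hr exposure to compound plus 1 nM promegestone (final), followed by 2 hr at room temperature.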

[10] = qHTS assay to identify small molecule antagonists of the progesterone receptor (PR) signaling pathway - cell viability counter screen (AID 1346798); note: nearly all actives have a fitted effect of over 50% in size; note: potency is the fitted concentration of half-maximal effect
Procedure, shortened: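 HEK293T PR-UAS-bla, 2% charcoal-stripped FBS; 4 hr pre-plate; cpd + R5020, 16 h 37C; LiveBLAzer read first; then CellTiter-Glo 30 min RT, luminescence.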

[11] = qHTS assay to identify small molecule agonists of the progesterone receptor (PR) signaling pathway - cell viability counter screen (AID 1346799; calls by dose curve; note: nearly all actives have a fitted effect of over 45% in size; note: potency is the fitted concentration of half-maximal effect)
Procedure, shortened: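 Luminescence from CellTiter-Glo, added after the beta-lactamase FRET read in the same wells, gave cytotoxicity in PR-UAS-bla HEK293T cells treated with compounds for 16 hr at 37C.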

[12] = qHTS assay to identify small molecule antagonists of the TGF-beta/Smad signaling pathway - cell viability counter screen (AID 1346824); note: nearly all actives have a fitted effect of over 50% in size; note: potency is the fitted concentration of half-maximal effect
Procedure, shortened: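 Cytotoxicity counter-screen run in the same wells as the beta-lactamase Smad reporter read: CellTiter-Glo luminescence after 30 min at room temperature. HEK 293T SBE-bla cells had 5 hr compound exposure at 37 C with TGF-beta1 (0.25 ng/mL stock).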

[13] = qHTS assay to identify small molecule agonists of the TGF-beta/Smad signaling pathway - cell viability counter screen (AID 1346829); note: top concentration of the series differs between compounds; nearly all actives have a fitted effect of over 45% in size
Procedure, shortened: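 Luminescence from CellTiter-Glo, read after a 30 min room-temperature incubation, gives cell viability of SBE-bla HEK 293T cells treated 5 hr with compounds at 37 C.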

[14] = qHTS assay to identify small molecule agonists of the estrogen receptor beta (ER-beta) signaling pathway - cell viability counter screen (AID 1259380); note: nearly all actives have a fitted effect of over 30% in size
Procedure, shortened: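 Luminescence read-out (CellTiter-Glo, 30 min, room temp) taken in the same wells as the beta-lactamase reporter assay; ER-beta-UAS-bla HEK293T cells exposed to DMSO-dissolved compounds for 16 hr at 37C in 2% charcoal-stripped FBS medium.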

[15] = molecular target: Estrogen receptor (Homo sapiens) (UniProt P03372); assay: qHTS assay to identify small molecule agonists of the estrogen receptor alpha (ER-alpha) signaling pathway in the presence of an antagonist (AID 1259383; calls by dose curve; note: top concentration of the series differs between compounds; nearly all actives have a fitted effect of over 15% in size)
Estrogen receptor (Homo sapiens), sequence (P03372 whole entry, looked up): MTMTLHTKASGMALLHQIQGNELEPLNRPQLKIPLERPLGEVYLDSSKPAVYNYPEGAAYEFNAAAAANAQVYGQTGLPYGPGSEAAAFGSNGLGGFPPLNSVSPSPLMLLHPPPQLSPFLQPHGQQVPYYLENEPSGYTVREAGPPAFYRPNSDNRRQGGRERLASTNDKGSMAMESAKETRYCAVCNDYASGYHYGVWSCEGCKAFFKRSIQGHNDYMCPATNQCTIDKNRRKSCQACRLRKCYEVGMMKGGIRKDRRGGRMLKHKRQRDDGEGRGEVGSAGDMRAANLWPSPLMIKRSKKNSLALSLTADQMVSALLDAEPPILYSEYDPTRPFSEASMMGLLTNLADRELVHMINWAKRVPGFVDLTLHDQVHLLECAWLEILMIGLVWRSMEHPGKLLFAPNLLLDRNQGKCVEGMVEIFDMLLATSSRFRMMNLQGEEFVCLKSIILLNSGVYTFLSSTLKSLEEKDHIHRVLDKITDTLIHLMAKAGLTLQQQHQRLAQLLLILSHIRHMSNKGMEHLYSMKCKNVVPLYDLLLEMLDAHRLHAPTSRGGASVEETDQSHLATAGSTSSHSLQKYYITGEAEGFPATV
Procedure, shortened: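 Luciferase luminescence (ONE-Glo, 30min at room temperature) measured in VM7Luc4E2 cells after 22hr compound exposure at 15 concentrations, with 10.0nM ICI-182,780 final present; cells express endogenous ER-alpha and carry four EREs upstream of luciferase.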

[16] = molecular target: Progesterone receptor (Homo sapiens) (UniProt P06401); assay: qHTS assay to identify small molecule agonists of the progesterone receptor (PR) signaling pathway (AID 1346784; calls by dose curve; note: nearly all actives have a fitted effect of over 30% in size)
Procedure, shortened: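 Beta-lactamase reporter read-out: after 16 hr compound treatment at 37C and a further 2 hr at room temperature with LiveBLAzer B/G FRET substrate, fluorescence was measured in PR-UAS-bla HEK 293T cells grown in 2% charcoal-stripped serum.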

[17] = qHTS assay to identify small molecule agonists of the TGF-beta/Smad signaling pathway (AID 1346859; active = well fitted activation curve with a large enough effect in the signal ratio in the repeat runs, not every such curve was filed as active; the % refers to the signal ratio; note: series mostly up to about 77 µM)
Procedure, shortened: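 SBE-bla HEK 293T, 4,000 cells/well, plated o/n; cpd in DMSO, 5 hr, 37 C/5% CO2; B/G FRET substrate 2 hr RT; ex 405, em 460/530 nm.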

[18] = molecular target: Thyrotropin-releasing hormone receptor (Homo sapiens) (UniProt P34981); assay: qHTS assay to identify small molecule antagonists of the thyrotropin-releasing hormone receptor (TRHR) signaling pathway (AID 1346877; active = well fitted inhibition curve with a large enough effect in the repeat runs, not every such curve was filed as active; note: series mostly up to about 51 µM)
Thyrotropin-releasing hormone receptor (Homo sapiens), sequence (P34981 whole entry, looked up): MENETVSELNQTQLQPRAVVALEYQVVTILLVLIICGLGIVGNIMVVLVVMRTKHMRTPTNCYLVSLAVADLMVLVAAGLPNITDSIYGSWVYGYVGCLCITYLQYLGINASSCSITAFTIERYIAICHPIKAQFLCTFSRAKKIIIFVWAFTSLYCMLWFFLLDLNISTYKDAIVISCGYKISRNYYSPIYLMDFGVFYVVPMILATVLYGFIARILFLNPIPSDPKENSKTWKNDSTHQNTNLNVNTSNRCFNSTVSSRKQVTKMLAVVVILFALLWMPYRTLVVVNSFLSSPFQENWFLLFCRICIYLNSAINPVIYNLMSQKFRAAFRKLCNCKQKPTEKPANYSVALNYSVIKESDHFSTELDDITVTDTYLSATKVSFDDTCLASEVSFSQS
Procedure, shortened: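 HEK293/TRHR cells, 18 h, 37 °C; Ca2+ dye 2 h; cpd 5 min RT; TRH 1 nM final; fluorescence read 3 min, 1 s intervals; 15 concs, triplicate.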

[19] = molecular target: Thyrotropin-releasing hormone receptor (Homo sapiens) (UniProt P34981); assay: qHTS assay to identify small molecule agonists of the thyrotropin-releasing hormone receptor (TRHR) signaling pathway (AID 1346891; calls by dose curve; note: series mostly up to about 58 µM)
Procedure, shortened: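 Intracellular calcium rise, read as fluorescence every second for 3 min, served as the agonist signal in dye-loaded HEK293 cells expressing TRHR; each compound ran at 15 concentrations in triplicate.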

[20] = qHTS assay to identify small molecule agonists or antagonists of the thyroid stimulating hormone receptor (TSHR) signaling pathway - wild type cell line counter screen (AID 1259384; calls by dose curve)
Procedure, shortened: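 Counter screen in untransfected Hek293: compounds (15-point titration, triplicate) plus phosphodiesterase inhibitor Ro20-1724 added after 18 h plating; 30 min RT. Intracellular cAMP via competitive d2/cryptate immunoassay, 1 h incubation.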

Measured: Potency

C[CH2][Hg][S]c1ccccc1C(=O)O
inactive: [2] | [5] | [13]
active: [1] 0.686 µM | [3] 3.35 µM | [4] 10.9 µM and 13.3 µM | [6] 2.43 µM and 5.31 µM | [7] 13.7 µM and 29.8 µM | [8] 13.7 µM and 21.1 µM | [9] 1.54 µM and 3.35 µM | [10] 2.73 µM and 6.68 µM | [11] 1.93 µM and 6.68 µM | [12] 43.6 µM and 19 µM

O=[N+]([O-])c1cc(Cl)c(Cl)cc1Cl
inactive: [1] | [2] | [3] | [14] | [6] | [15] | [8] | [16] | [9] | [10] | [11] | [12] | [13] | [17]

C=CCOC(=O)C(C)(C)OC(=O)c1cc(-n2c(=O)cc(C(F)(F)F)n(C)c2=O)ccc1Cl
inactive: [1] | [2] | [3] | [4] | [6] | [15] | [8] | [10] | [11] | [12] | [13] | [17] | [18] | [19]

OCCCl
inactive: [1] | [2] | [3] | [4] | [14] | [6] | [8] | [16] | [9] | [11] | [12] | [17]

CC(C)CCON=O
inactive: [1] | [2] | [3] | [14] | [6] | [20] | [7] | [8] | [16] | [9] | [10] | [11] | [12] | [13] | [17] | [18] | [19]

COP(=O)(OC)OC(Br)C(Cl)(Cl)Br (stereo unspecified)
active: [1] 12.2 µM
inactive: [2] | [3] | [4] | [5] | [6] | [15] | [20] | [7] | [8] | [16] | [9] | [10] | [11] | [12] | [13] | [17] | [18] | [19]

Nc1cc(Cl)cc(C(=O)O)c1Cl
inactive: [1] | [2] | [3] | [4] | [14] | [6] | [8] | [16] | [9] | [10] | [11] | [12] | [13] | [17] | [18] | [19]

CCOC(=O)C1OC1(C)c1ccccc1 (stereo unspecified)
inactive: [1] | [2] | [3] | [14] | [6] | [20] | [7] | [8] | [16] | [9] | [10] | [11] | [12] | [13] | [17] | [18] | [19]

CC(C)(C)OOC(C)(C)CCC(C)(C)OOC(C)(C)C
inactive: [1] | [2] | [3] | [14] | [20] | [7] | [8] | [16] | [9] | [10] | [11] | [12] | [13] | [17] | [18] | [19]

COc1ccccc1N1CCNCC1
inactive: [1] | [2] | [3] | [4] | [6] | [20] | [7] | [8] | [16] | [9] | [10] | [11] | [12] | [13] | [17] | [18] | [19]

Clc1ccc(Cl)c(Cl)c1
inactive: [1] | [3] | [14] | [6] | [20] | [7] | [8] | [16] | [9] | [10] | [11] | [12] | [13] | [17] | [18] | [19]
59.5 µM (active) and inactive: [2]

O=S(=O)(c1ccccc1)c1ccccc1
inactive: [1] | [2] | [3] | [4] | [6] | [20] | [7] | [8] | [16] | [11] | [12] | [13] | [17] | [18] | [19]

Cc1ccccc1
inactive: [1] | [2] | [3] | [4] | [6] | [20] | [7] | [8] | [16] | [9] | [10] | [11] | [12] | [13] | [17] | [18] | [19]

CCCN(CCC)c1c([N+](=O)[O-])cc(C(C)C)cc1[N+](=O)[O-]
inactive: [1] | [2] | [3] | [4] | [6] | [15] | [20] | [7] | [8] | [16] | [10] | [11] | [12] | [13] | [17] | [18] | [19]

C=C(C)C(=O)OCCCCOC(=O)C(=C)C
inactive: [1] | [2] | [3] | [14] | [6] | [15] | [20] | [8] | [16] | [9] | [10] | [11] | [12] | [13] | [17] | [18] | [19]

C[N+](C)(C)CCOC(=O)C(O)(c1ccccc1)c1ccccc1
inactive: [1] | [2] | [3] | [14] | [6] | [8] | [16] | [9] | [10] | [11] | [12] | [13] | [17] | [18] | [19]

CC(C)(C)NCC(O)c1ccccc1Cl (stereo unspecified)
inactive: [1] | [2] | [3] | [4] | [6] | [15] | [20] | [7] | [8] | [16] | [9] | [10] | [11] | [12] | [13] | [17] | [18] | [19]
